Experimental data as given in PubChem BioAssay (EPA / NIEHS).
Records with an inconclusive call do not appear. Activity calls are given as the source filed them. The calls were made as follows: active = hit-call score of the fitted dose curve at least 0.9, where 1 is the maximum; inconclusive = response in the unintended direction; inactive = score below 0.9.

Assay: ACEA_AR_agonist_AUC_viability: ACEA Biosciences xCELLigence Real-Time Cell Analysis on Androgen Receptor Agonism for Viability (AID 2283775);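 as to AC50: viability read 80 hours after compound addition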
Procedure: ACEA_AR_agonist is a cell-based, single-readout assay that uses 22Rv1, a human prostate cancer cell line, with measurements taken at 80 hours after chemical dosing in a 384-well plate, although TO5 and TO6 (mc0.srcf) used a 96-well plate. Differences in plate size can be ignored given data normalization.ACEA_AR_80hr is one of two assay component(s) measured or calculated from the ACEA_AR assay. It is designed to make measurements of real-time cell-growth kinetics, a form of growth reporter, as detected with electrical impedance signals by Real-Time Cell Electrode Sensor (RT-CES) technology.Data from the assay component ACEA_AR_AUC_viability was analyzed in the positive analysis fitting direction relative to DMSO as the negative control and baseline of activity. Using a type of growth reporter, loss-of-signal activity can be used to understand changes in the viability. Furthermore, this assay endpoint can be referred to as a secondary readout, because this assay has produced multiple assay endpoints where this one serves a viability function. To generalize the intended target to other relatable targets, this assay endpoint is annotated to the cell cycle intended target family, where the subfamily is cytotoxicity.
The xCELLigence system Multi-E-Plate stations were used to measure the time-dependent response to chemicals. Each compound was tested in an eight-point, 1:4 serial dilution series starting at a maximum final concentration of 100 uM. A maximum starting concentration of 0.5% DMSO was present in the 100 uM chemical samples and was diluted along with the test article dilution series. The screen was performed in biological duplicate using two separate, 96-well, E-Plates 96 for each dilution series (n = 2). Positive controls (MG132 and testosterone) and a negative control (assay media) were tested in quadruplicate on each testing plate. Then, 0.5% and 0.125% DMSO were tested in duplicates in each plate to serve as solvent controls for the 2 highest concentrations of testing compounds: 100 uM and 25 uM. Reference compounds were tested with 8 concentrations with 1:5 serial dilutions. All screening was carried out by ACEA Biosciences, Inc. (San Diego, CA). 22Rv1 cells purchased from ATCC were maintained in media supplemented with 10% fetal bovine serum (FBS). Before screening, 22Rv1 cells were preconditioned in assay medium. Cells were then detached and seeded in E-Plates 96 in assay medium. After overnight monitoring of growth once every hour, compounds were added to […] cells and remained in the medium until the end of the experiment. Cellular responses were then recorded once every 5 min for the first 5 h, and once every hour for an additional 100 h.

Structure (SMILES)	AC50	outcome
O=C1OC(c2ccc(O)cc2)(c2ccc(O)cc2)c2ccccc21	21.1 µM (active)	
CCCCCCCCCCCCCCOS(=O)(=O)O	68 µM (active)	
NC(=Nc1ccccc1)Nc1ccccc1		inactive
N[C@@H](Cc1c[nH]c2ccccc12)C(=O)O		inactive
O=C(O)c1cccnc1		inactive
COc1ccc(C(=O)Nc2nc3ccccc3c(NCc3ccccc3)c2C#N)cc1	24 µM (active)	
CC(N)=O		inactive
O=C(O)CN(CC(=O)O)CC(=O)O		inactive
C#CC(O)C(CC)CCCC (stereo not given)		inactive
O=C(NS(=O)(=O)/C=C/c1cccs1)c1ccc(F)cc1Br	3.38 µM (active)	
CCCC(=O)O		inactive
COC(=O)CCC(=O)OC		inactive
CO[C@@H]1COCC[C@@H]1N[C@@H]1CC[C@@](C(=O)N2CCc3ncc(C(F)(F)F)cc3C2)(C(C)C)C1		inactive
CC(=O)S[C@H](C(=O)N[C@H]1Cc2ccccc2[C@H]2CCC[C@@H](C(=O)O)N2C1=O)C(C)C		inactive
CCc1nc(N)nc(N)c1-c1ccc(Cl)cc1	50 µM (active)	
NC1CCCCC1		inactive
CCCC[C@H]1CN(CC2CCOCC2)C(=O)OC12CCN(C1(C)CCN(C(=O)c3c(C)ncnc3C)CC1)CC2		inactive
CCCCc1nc2cccnc2n1Cc1ccc(-c2ccccc2-c2nnn[nH]2)cc1	50 µM (active)	
CCOCCOCCO		inactive
CC(=O)O[C@]1(C(C)=O)CC[C@H]2[C@@H]3C=C(Cl)C4=CC(=O)[C@@H]5C[C@@H]5[C@]4(C)[C@H]3CC[C@@]21C	87.1 µM (active)	

Structure (SMILES)	AC50	outcome
Nc1nc(=S)c2[nH]cnc2[nH]1	0.655 µM (active)	
CCCCC(CC)COP(=O)(OCC(CC)CCCC)OCC(CC)CCCC (stereo not given)	17.6 µM (active)	
CC(=O)O		inactive
CC(C)c1cccc(C(C)C)c1NC(=O)NS(=O)(=O)c1cc(C(C)(C)O)co1	28.2 µM (active)	
O=C1CCCCC1		inactive
CN(C)C(=O)NC1(c2ccccc2)CCN(CC[C@@]2(c3ccc(F)c(F)c3)CN(C(=O)c3ccccc3)CCO2)CC1	47 µM (active)	
O=C(O)c1[nH]n(-c2ccc(S(=O)(=O)O)cc2)c(=O)c1N=Nc1ccc(S(=O)(=O)O)cc1		inactive
Cc1ccc(-c2cc(C(F)(F)F)nn2-c2ccc(S(N)(=O)=O)cc2)cc1	17.7 µM (active)	
O=C1O[C@H]([C@H](O)CO)C(O)=C1O		inactive
CC1(C)C(=O)NC(=O)N1CO		inactive
Cc1cc(Cc2ccc(N)c(C)c2)ccc1N		inactive
O=C(N[C@@H](c1ccccc1)[C@@H]1CCCCN1)c1cccc(C(F)(F)F)c1Cl	55.8 µM (active)	
CN(C)C(=O)NC1(c2ccccc2)CCN(CCC[C@]2(c3ccc(Cl)c(Cl)c3)CCCN(C(=O)c3ccccc3)C2)CC1	16.2 µM (active)	
OCC(CO)n1cnc(-c2ccc(F)cc2)c1-c1ccnc(Oc2ccccc2)n1		inactive
CCCCCCCC(=O)OC	13.9 µM (active)	
CCCCCCC(CCCCCCCCCCC(=O)OCC(COC(C)=O)OC(C)=O)OC(C)=O (stereo not given)		inactive
O=C1NC(=O)C(c2ccccc2)(c2ccccc2)N1	33.6 µM (active)	
O=C(O)CC(O)(CC(=O)O)C(=O)O		inactive
Cc1ccc(C(C)(C)C)c(O)c1		inactive
Oc1ccccc1O	18 µM (active)	
